The whole screen tested about 350,000 compounds, of which about 31,000 (8.9%) were called active. Inconclusive results (about 15%) are left out. The entries come from a sample that favours actives as a whole. Entries that show only a call come without a potency. Values without a mark were called inactive. Calls come from the whole dose curve; as a rule, active = well fitted inhibition curve with a large enough effect; inconclusive = small, poorly fitted or top-dose-only effect; inactive = no such curve, though single readings can be large or run the other way.
Potency is the fitted concentration of half-maximal effect.

Histone-lysine N-methyltransferase EHMT2 (Homo sapiens), sequence (Q96KQ7 913-1193 limits assumed): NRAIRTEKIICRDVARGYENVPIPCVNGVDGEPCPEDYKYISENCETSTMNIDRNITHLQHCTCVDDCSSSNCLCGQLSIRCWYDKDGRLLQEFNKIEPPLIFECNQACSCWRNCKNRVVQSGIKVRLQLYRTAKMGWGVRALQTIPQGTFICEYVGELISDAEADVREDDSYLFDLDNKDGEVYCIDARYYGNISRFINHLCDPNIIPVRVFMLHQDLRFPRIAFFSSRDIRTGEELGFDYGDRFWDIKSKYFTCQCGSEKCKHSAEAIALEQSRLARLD

The target of the test is Histone-lysine N-methyltransferase EHMT2 (Homo sapiens) (UniProt Q96KQ7). The test is described as follows: qHTS Assay for Inhibitors of Histone Lysine Methyltransferase G9a. Note: nearly all actives have a fitted effect of over 75% in size. The note with it: G9a H3K9 monomethylation, AlphaScreen, 2 h; series mostly up to 59 µM. The method, boiled down:
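AlphaScreen read-out: biotin-H3K9 peptide (500 nM) methylation by 20 nM enzyme with 20 uM SAM, 2 h at room temperature after 15 min compound preincubation; anti-monomethyl H3K9 antibody plus donor/acceptor beads, 10 min dark.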
Turning to `CCOc1ccccc1CNCc1c(C(=O)O)c(C)n(Cc2ccc(C)cc2)c1C`, the Potency result was “inactive”.

As for `CCOc1ccc(N(CC)C(=O)c2cc3c(=O)oc4ccccc4c3s2)cc1`, the Potency entry was “inactive”.

Take `CN(C)CCCN(C(=O)c1ccc(S(=O)(=O)N2CCCCCC2)cc1)c1nc2cc3c(cc2s1)OCCO3`: the Potency was 44.7 µM (active).

As to `CCN(CC)C(=O)CSc1nc2cc3c(cc2c(=O)n1CCCC(=O)NCc1ccc2c(c1)OCO2)OCO3`, the Potency entry was “inactive”.

As to `O=c1cc(COc2cccc(C(F)(F)F)c2)nc2sc3c(n12)CCCC3`, the Potency result is “inactive”.

With `CC1CCCCC1NC(=O)CCS(=O)(=O)c1ccc2c(c1)NC(=O)CO2` (centres undefined), the Potency entry is “inactive”.

With `O=C(c1ccc(CN2CCOCC2)cc1)N1CCN(c2ccccc2F)CC1`, the Potency result was “inactive”.

Turning to `CCOc1ccc(S(=O)(=O)Nc2ccc(C(=O)NCCCN3CCCC3=O)cc2)cc1`, the Potency entry was “inactive”.

For the compound `O=C(NCCc1c[nH]c2ccccc12)c1cc2ccccc2oc1=O`, the activity, negative = inhibition is -44.1% [at 102 µM].

Turning to `O=C(CSc1nnnn1C1CCCC1)N1CCCCC1`, the Potency result is “inactive”.

For `O=[N+]([O-])c1ccccc1OCCCCN1CCCCC1`, the Potency entry was “inactive”.

On to `O=C(Cc1ccc2c(c1)CCCC2)Nc1ccccc1Cl`, for which the Potency is 44.7 µM (active).

With `COc1cc2c(C(=O)N(C)c3cc(Cl)ccc3OC)cn(C)c(=O)c2cc1OC`, the activity, negative = inhibition was 23.4% [at 102 µM].

As for `O=C(Nc1ccc(S(=O)(=O)N2CCCCC2)cc1)c1cnccn1`, the Potency result is “inactive”.

As for `COc1ccc(N2CC(C(=O)NCCS(=O)(=O)N3CCN(c4ccccc4)CC3)CC2=O)cc1` (centres undefined), the Potency entry was “inactive”.

As for `CCOC(=O)C1=C(C)NC2=C(C(=O)CC(C)(C)C2)C1c1ccsc1` (centres undefined), the activity, negative = inhibition was 1.73% [at 12.7 µM].

In the case of `CN(Cc1cnccn1)C(=O)c1cc(COc2cccc(C(F)(F)F)c2)on1`, the Potency result is “inactive”.

Turning to `Cc1nc(SCc2ccc(F)cc2)c([N+](=O)[O-])[nH]1`, the Potency is 25.1 µM (active).

As to `COc1ccc(CCNC(=O)c2ccc(-n3c(C)cc4c3CCCC4)cc2)cc1OC`, the Potency entry is “inactive”.

Consider `O=C(NCCCN1CCOCC1)c1cc(-c2ccccc2F)no1`, for which the Potency entry was “inactive”.

As to `CCOC(=O)c1cccc(NC(=O)C2CCN(c3ncnc4c3nc3n4CCCCC3)CC2)c1`, the Potency result is “inactive”.

Consider `S=c1[nH]nc(/C=C/c2ccccc2)o1`, for which the Potency is 22.4 µM (active).

Take `OCC[C@H]1C[C@H](O)[C@@H](O)[C@]2(Cc3ccccc3CO2)O1`: the activity, negative = inhibition was 12.3% [at 2.33 µM].

In the case of `COc1ccc(/C=N/Nc2ccccc2C(=O)O)cc1`, the Potency is 79.4 µM (active).

On to `COc1ccc(N(CC(=O)NCCc2ccc(Cl)cc2)S(=O)(=O)c2c(C)nn(C)c2C)cc1`, for which the Potency entry is “inactive”.

For the compound `Cc1ccc(NC(=O)COC(=O)CNC(=O)c2ccc(Cl)cc2Cl)cc1S(=O)(=O)N1CCOCC1`, the Potency is 50.1 µM (active).

As to `Cc1ccc(C(=O)/C=C/c2c(C)nn(-c3ccccc3)c2Cl)cc1`, the Potency entry is “inactive”.

In the case of `CCCCN(C(=O)C1=NN(c2cc(C)ccc2C)C(=O)CC1)c1c(N)n(CCC)c(=O)[nH]c1=O`, the activity, negative = inhibition is -9.41% [at 12.7 µM].

On to `Cc1ccccc1CNC(=O)c1cccc(NC(=O)c2nsc3ccccc23)c1`, for which the Potency result is “inactive”.

With `CCc1nnc(NC(=O)CCC(=O)N2CCN(c3cc(C)ccc3C)CC2)s1`, the activity, negative = inhibition is 74.2% [at 102 µM].

Consider `Cc1noc(/C=C/c2ccco2)c1S(=O)(=O)N1CCC(C(=O)N2CCc3ccccc32)CC1`, for which the Potency is 44.7 µM (active).

On to `CCC(CC)c1nnc(NS(=O)(=O)Cc2ccccc2)s1`, for which the Potency is 5.01 µM (active).

`Cn1c(CCC(=O)Nc2ccccc2F)nnc1SCC(=O)Nc1ccccc1Cl`: the Potency result was “inactive”.

Consider `O=C1CC(c2cccc(Cl)c2)CC(O)=C1C=Nc1ccccc1` (centres undefined), for which the Potency entry is “inactive”.

Regarding `O=c1ccc(S(=O)(=O)N2CCCC2)cn1Cc1nc(-c2ccccc2)no1`, the activity, negative = inhibition was -6.5% [at 2.33 µM].

Take `Cc1ccc(NC(=O)CN(C)C(=O)c2ccc(Br)o2)cc1`: the Potency result was “inactive”.

In the case of `Cc1ccc(C(=O)CN2C(=O)NC3(CCc4ccccc43)C2=O)c(C)c1` (centres undefined), the activity, negative = inhibition is 3.17% [at 102 µM].

Consider `COc1ccc(NC(=O)C(=O)NCc2ccco2)cc1`, for which the Potency result was “inactive”.

Regarding `Cc1nn(-c2ccc(F)cc2)c(-n2cccc2)c1C(=O)N1CCN(c2ccccc2)CC1`, the Potency entry is “inactive”.

Turning to `Nc1c(C(=O)O)cnn1-c1ccccc1`, the Potency entry is “inactive”.

Regarding `O=c1c([N+](=O)[O-])cc(C(F)(F)F)cn1Cc1cccc(Cl)c1`, the Potency result was “inactive”.

Regarding `O=C(CN1C(=O)C2C3C=CC(C3)C2C1=O)Nc1nc(-c2ccccn2)cs1` (centres undefined), the Potency was 39.8 µM (active).

For the compound `O=C(NCCS(=O)(=O)N1CCN(c2ccc(F)cc2)CC1)c1ccccc1Br`, the Potency result was “inactive”.

Regarding `Cc1cccc(CSc2nnc(NC(=O)CSc3nnc(C)s3)s2)c1`, the activity, negative = inhibition was 15.2% [at 102 µM].

Take `CO/N=C/c1ccc(N2CCN(C(=O)c3cccc(Cl)c3)CC2)c([N+](=O)[O-])c1`: the Potency was 14.1 µM (active).

For the compound `CCOC(=O)C1=NN(c2ccc(Cl)cc2)/C(=C/C2=NCCc3cc(OC)c(OC)cc32)S1`, the Potency entry was “inactive”.

As for `COc1ccccc1C1/C(=C(/O)c2ccc(C)cc2)C(=O)C(=O)N1Cc1ccco1` (centres undefined), the Potency entry is “inactive”.

On to `O=C(NCCSc1ccccc1)c1ccco1`, for which the Potency entry was “inactive”.

For `CCN1CCN(CCCNC(=O)c2ccc3c(c2)sc2nc(-c4ccc(OC)cc4)cn23)CC1`, the Potency result was “inactive”.

Regarding `CCC1(C)Cc2c(sc3nc(SC)nc(N)c23)CO1` (centres undefined), the Potency entry is “inactive”.

Consider `O=C(NCc1ccccc1)c1cc(-c2cccc(Cl)c2)on1`, for which the Potency entry was “inactive”.

On to `O=C1NN(c2ccccc2)C(=O)/C1=C/c1ccc(-c2cccc(C(=O)O)c2)o1`, for which the Potency is 39.8 µM (active).

For `COc1ccc(NC(=O)Cn2c(-c3ccc(OC)cc3)cn(-c3ccc(C)cc3)c2=O)cc1`, the activity, negative = inhibition is -31.1% [at 12.7 µM].

In the case of `O=C(Nc1ccccn1)C1CCN(S(=O)(=O)c2ccccc2)CC1`, the activity, negative = inhibition is -10.1% [at 12.7 µM].

As to `O=C(COc1ccccc1)Nc1cc2c3c(c1)CC(=O)N3CCC2`, the Potency result is “inactive”.

For `c1ccc2c(c1)CCc1snnc1-2`, the activity, negative = inhibition was -5.46% [at 0.501 µM].

With `O=C(c1ccncc1)c1ccc([N+](=O)[O-])cc1`, the Potency entry was “inactive”.

Consider `COC(=O)c1sc(=S)n(-c2ccccc2)c1N`, for which the Potency is 3.16 µM (active).

On to `Cc1c(CN2CCCCC2)c(O)n(CCO)c(=O)c1C#N`, for which the Potency is 50.1 µM (active).

As to `CCOC(=O)c1c(NC(=S)Nc2ccccc2C)sc2c1CCC2`, the Potency result is “inactive”.

As to `CNC(=O)C(=O)N/N=C/c1ccccn1`, the activity, negative = inhibition is -131% [at 12.7 µM].

In the case of `Cc1ccnc(NC(=O)C(C)N2C(=O)c3ccccc3C2=O)c1` (centres undefined), the Potency result was “inactive”.

With `COc1ccc(NC(=O)CS(=O)(=O)c2ccccc2)cc1`, the activity, negative = inhibition is 8.71% [at 102 µM].

As to `COc1ccc(-c2nnc(SCC(=O)NC3CCCCC3)o2)cc1OC`, the activity, negative = inhibition is 5.72% [at 102 µM].

On to `OCCN(Cc1ccccc1)Cc1ccc(Cl)cc1`, for which the Potency was 22.4 µM (active).

Take `CCC(=O)Nc1ccc2nc(SCC(=O)N3CCc4ccccc43)sc2c1`: the Potency entry was “inactive”.

Consider `CCOc1ccc(NC(=O)c2cc(C)nc3ccccc23)cc1`, for which the Potency entry is “inactive”.

Regarding `O=C(NC1CC(=O)N(c2ccc(F)cc2)C1)c1ccc(S(=O)(=O)N2CCCC2)cc1` (centres undefined), the Potency entry is “inactive”.

`O=C(Nc1cccc(F)c1)NC1CCCCCCC1`: the activity, negative = inhibition was 76% [at 102 µM].

Consider `CC1CCN(S(=O)(=O)c2nnc(NC(=O)COc3ccccc3F)s2)CC1`, for which the Potency result is “inactive”.

For `Cc1ccc(C)c(CNC(=O)c2cc3ccccn3n2)c1`, the Potency result was “inactive”.

Turning to `CCC(C(=O)N1CCN(S(=O)(=O)c2sc(C(=O)O)c(C)c2C(=O)O)CC1)c1ccccc1` (centres undefined), the activity, negative = inhibition is -9.12% [at 2.33 µM].

Regarding `Cc1nnc(SCC(=O)NNC(=O)c2ccc(Cl)cc2)n1CC1CCCO1` (centres undefined), the Potency is 35.5 µM (active).

For `O=C(Nc1cc(C(F)(F)F)ccc1Cl)c1nc2ccccc2nc1N1CCCCC1`, the Potency result was “inactive”.

In the case of `CC(CCN1CCN=C1N(C)C)c1ccccc1` (centres undefined), the activity, negative = inhibition is 11.1% [at 2.33 µM].

For the compound `CCc1cccc(C)c1NC(=O)COC(=O)CC1CCCC1`, the Potency entry was “inactive”.

For `CCSc1ccccc1C(=O)Nc1ccc2c(c1)OCO2`, the Potency was 3.98 µM (active).

Turning to `CC(NS(=O)(=O)c1ccc(OCC(=O)N2CCCC2)cc1)c1ccccc1` (centres undefined), the Potency result is “inactive”.

Regarding `Cc1ccc(C)c(Nc2nnc(-c3ccc(C)c(S(=O)(=O)N4CCCCC4)c3)c3ccccc23)c1`, the Potency entry is “inactive”.

For the compound `CC1(c2ccc3ccccc3c2)NC(=O)NC1=O` (centres undefined), the Potency entry is “inactive”.

For `CC(C)(C)c1cc(P(=O)(c2ccccc2)c2ccccc2)ccc1O`, the Potency entry was “inactive”.

In the case of `CC1CCN(C(=S)c2cccc(O)c2)CC1`, the Potency was 14.1 µM (active).

Consider `O=C(Nc1ccc(C(F)(F)F)cc1)c1cccc(-n2cnnn2)c1`, for which the Potency entry was “inactive”.

`Cc1ccc(N2C(=O)CC(N3CCSCC3)C2=O)c(C)c1` (centres undefined): the Potency result is “inactive”.

Consider `Cc1ccc(Cl)cc1NC(=O)NC1COc2ccccc2C1` (centres undefined), for which the Potency entry is “inactive”.

Regarding `COc1cc(Cl)c(NC(=O)C(NS(=O)(=O)c2cccs2)C(C)C)c(OC)c1` (centres undefined), the Potency entry was “inactive”.

On to `CCOc1ccc(NC(=O)Cn2c(C)ccc(C#N)c2=O)cc1`, for which the Potency result was “inactive”.

`Clc1ccc(-n2nnnc2CN2CCCCC2)cc1Cl`: the Potency result was “inactive”.

As for `CCCc1ccc(-c2csc(NC(=O)Cc3cccs3)n2)cc1`, the activity, negative = inhibition is -17.3% [at 102 µM].

Consider `C#CCOc1ccccc1/C=C1/C(=O)ON=C1C`, for which the Potency entry was “inactive”.

Take `C=CCOC(=O)C1=C(C)NC(C)=C(C(=O)OCC=C)C1c1cccs1`: the Potency result is “inactive”.

Turning to `Cc1ccc(NC(=S)NC2CCCC2)cc1`, the activity, negative = inhibition is 23.8% [at 0.501 µM].

In the case of `COc1ccc(C(=O)CSc2nnc(COc3ccccc3)n2Cc2ccco2)cc1`, the Potency was 50.1 µM (active).

As to `CC(=O)c1ccc(NC(=O)CSc2nc(-c3ccccc3F)nc3c2c(=O)n(C)c(=O)n3C)cc1`, the Potency entry was “inactive”.

The values are drawn from PubChem BioAssay AID504332 (National Center for Advancing Translational Sciences (NCATS), 2011).
